Assay results taken from PubChem BioAssay AID1645852 (National Center for Advancing Translational Sciences (NCATS), 2021).
In all, about 1,200 compounds went through this assay and about 160 (13%) were called active. Not shown: some 31% with an inconclusive outcome. The call rests on the fitted dose curve; in most records, active means well fitted inhibition curve with a large enough effect; inconclusive means small, poorly fitted or top-dose-only effect; inactive means no such curve, though single readings can be large or run the other way. The list is a sample of the results.

Target: Inositol hexakisphosphate kinase 1 (Homo sapiens) (UniProt Q92551)
Assay: Confirmatory qHTS assay for small molecule inhibitors of Inositol hexaphosphate kinase 1 (IP6K1); further: nearly all actives have a fitted effect of over 65% in size
Details: recombinant IP6K1 kinase, ADP-Glo luminescence, 2 h; series mostly up to 49 µM; activity change, negative = inhibition: at the top concentration
Text: Assay Provider: Huijun Wei, M.S., Ph.D. School of Medicine, Johns Hopkins University, Baltimore, MD Inositol hexakisphosphate kinases (IP6Ks) catalyze pyrophosphorylation of inositol hexakisphosphate (IP6) into inositol 5-diphospho-1,2,3,4,6-pentakisphosphate (IP7), which is involved in numerous areas of cell physiology including glucose homeostasis, blood coagulation and neurological development. Inhibition of IP6Ks may be effective for the treatment of Type II diabetes, thrombosis, and psychiatric disorders. We performed a quantitative high throughput screen (qHTS) of 158,410 compounds for IP6K1 inhibitors using ankinase activity ADP-Glo Max assay. […] Medicinal chemistry SAR efforts in three chemical series identified potent IP6K1 inhibitors, which were further validated in an orthogonal LC-MS IP7 analysis.
PROTOCOL TABLE SEQUENCE No. (e.g., 1, 2, 3, etc.); […] (e.g., Cells, Incubation, Reagent, etc.); VALUE and DESCRIPTION. 1. Reagent, 3 uL of 1.3 mM ATP and 130 uM IP6 mixture in assay buffer was dispensed to a white, 1536-well assay plate. 2. Compound, 23 nL of compounds of the top two doses (57.5 uM and 19.1 uM final concentration) of the libraries were dispensed into the mixture using the Kalypsis pintool. 3. Reagent, 1 uL of 2.4 uM IP6K1 was dispensed to the assay plates. 4. Incubation, 2 hr incubation at room temperature. 5. Reagent, 2 uL of ADP-Glo reagent was added to the wells. 6. Incubation, 1 hr incubation at room temperature. 7. Reagent, 4 uL or ADP-Glo substate was added to the wells. 8. Incubation, 45 min incubation at room temperature. 9. Detection, luminescence signal was detected using the ViewLux microplate imager (PerkinElmer).
On the % scale 0 is the no-effect control and ±100 the full control effect; potency means the concentration at half of the fitted maximal effect.

Chain of Inositol hexakisphosphate kinase 1 (Homo sapiens) (Q92551 whole entry, looked up): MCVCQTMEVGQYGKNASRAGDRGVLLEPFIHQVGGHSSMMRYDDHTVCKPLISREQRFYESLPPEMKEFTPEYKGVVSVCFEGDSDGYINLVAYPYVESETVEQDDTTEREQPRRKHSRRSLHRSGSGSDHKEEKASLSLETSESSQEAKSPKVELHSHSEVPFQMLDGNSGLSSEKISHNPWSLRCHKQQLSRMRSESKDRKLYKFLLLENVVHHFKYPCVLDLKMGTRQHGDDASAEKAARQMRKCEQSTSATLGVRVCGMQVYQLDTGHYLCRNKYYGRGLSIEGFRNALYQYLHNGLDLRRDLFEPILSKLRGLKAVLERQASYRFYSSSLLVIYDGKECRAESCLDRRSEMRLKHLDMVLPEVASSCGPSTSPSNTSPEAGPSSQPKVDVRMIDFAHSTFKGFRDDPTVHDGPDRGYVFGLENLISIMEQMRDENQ

Activity change, negative = inhibition, inactive:
CCOC(=O)c1ccc(CSc2nnc3cc(C)c4ccccc4n23)cc1 -13%, Cc1ccc(-c2cc(C(=O)Oc3ccccc3Cl)no2)cc1C 30.1%, CC(C)(C)OC(=O)N1CCC(c2c(C(=O)N3CCc4ccccc4C3)cnn2-c2ccc(F)cc2)CC1 4.4%, COc1ccc2ncc3c(-c4ccc(C)c(C)c4)nn(CC(=O)NC4CCCC4)c3c2c1 26.6%, Cc1ccc(-c2nnc3ccc(-c4ccoc4)nn23)nc1 0.0128% [at 92.2 µM], CCCS(=O)(=O)c1ncc(Cl)c(C(=O)Nc2scc(-c3ccccc3)c2C(=O)OCC)n1 -6.72%, CCc1ccccc1N1CC(c2nc3ccccc3n2CCCCOc2ccccc2)CC1=O (centres undefined) -0.175%, O=c1ncn(Cc2ccccc2)c2ccc(-c3ccoc3)nc12 -9.81%, Cc1cc(C)c(/C=C2\C(=O)Nc3ccccc32)[nH]1 -5.46%, Cc1cccc(C(=O)N2CCC3(CC2)CC(c2ccccc2)CN(C)C3)n1 (centres undefined) -16.6%, CC1=C(C(=O)Nc2ccccc2Cl)C(c2cccs2)n2ncnc2N1 (centres undefined) -29.2%, Cc1ccc2c(c1)N(CC(=O)NCCCN1CCCCC1)C(=O)c1cccnc1O2 -8.72%, COc1ccccc1N1CCN(S(=O)(=O)CCNC(=O)COc2ccc(F)cc2)CC1 0.724%, COc1ccc(C2Cn3nnc(C(=O)N4CCN(C(=O)c5ccc(C)cc5C)CC4)c3CO2)cc1 (centres undefined) 4.29%, CCOc1ncccc1C(=O)N1CCN(Cc2ccccc2)CC(O)C1 (centres undefined) -4.84%, CCOC(=O)c1cc2c(=O)n3ccccc3nc2n(Cc2ccco2)c1=NC(=O)c1ccc(F)cc1 -13%, CO[C@H]1C=CO[C@@]2(C)Oc3c(C)c(O)c4c(O)c(c(/C=N/N5CCN(C)CC5)c(O)c4c3C2=O)NC(=O)/C(C)=C\C=C[C@H](C)[C@H](O)[C@@H](C)[C@@H](O)[C@@H](C)[C@H](OC(C)=O)[C@@H]1C -21.3%, CCOC(=O)c1ccc(NC(=O)CCS(=O)(=O)c2ccc(C)cc2)cc1 -10.6%, O=c1c2ccccc2n(Cc2cccc(Cl)c2)c(=O)n1Cc1ccccc1 -4.11%, Cc1ccc(CNC(=O)CCc2c(C)nc3c(c(C)nn3-c3ccccc3)c2C)cc1 -6.31%, C(=C\c1ccccc1)/CN1CCN(c2nccc(-c3cccnc3)n2)CC1 -13.6%, Cc1ccc(-c2onc(C)c2C)cc1S(=O)(=O)Nc1ccccn1 -5.89%, CCc1ccccc1N1C(=O)CN(S(=O)(=O)CC)CC1(C)C(=O)NC1CCCCC1 (centres undefined) 22.6%, O=c1cc(-c2cccnc2)oc2c(-c3ccccc3O)nccc12 -25.6%, COc1c(C)cnc(CN(C)C(=O)C2CC(=O)N(C3CCCC3)C2)c1C (centres undefined) 0.975%, Cc1ccncc1C(=O)N1CCC2(CC1)CC(c1ccccc1)C(=O)N2C (centres undefined) -13.6%, CC1(C)CN(C(=O)c2ccc(-c3cccc4nc(NC(=O)C5CC5)nn34)cc2)C1 7.31%, CCOc1ccccc1NC(=O)C1CCCN(S(=O)(=O)c2cn(C)cn2)C1 (centres undefined) -14.5%, Cc1ccc(NC(=O)c2cc(S(=O)(=O)NCCC3=CCCCC3)ccc2F)cc1C 4.86%, CN(C)[C@@H]1C(=O)C(C(N)=O)=C(O)[C@@]2(O)C(=O)C3=C(O)c4c(O)ccc(Cl)c4[C@@H](O)[C@H]3C[C@@H]12 -16.3%, O=C(OCCN1CCOCC1)c1cccnc1Nc1cccc(C(F)(F)F)c1 -19.8%

Potency, active:
COc1cc(NC(=O)Nc2cccc(CNC(=O)O[C@H]3CCOC3)c2)ccc1-c1cnco1 8.2 µM, C#C[C@]1(O)CC[C@H]2[C@@H]3CCC4=C/C(=N/O)CC[C@@H]4[C@H]3CC[C@@]21CC 1.84 µM, CCOc1cccc2c1N[C@@H](c1ccc(C(=O)O)cc1)[C@H]1CC=C[C@@H]21 20.6 µM
